Potency, activation and activity change, negative = inhibition data for 25 compounds are collected here from PubChem BioAssay (NCATS).

Results filed as inconclusive are left out. Values without a mark were called inactive. The source made the active and inactive calls. Calls follow the shape of the dose curve; as a rule, active = well fitted curve in the direction sought with a large enough effect; inconclusive = small, poorly fitted or top-dose-only effect, or another doubt; inactive = no such curve, though single readings can be large; an effect the other way counts as inactive or inconclusive.

Test [1] has as its target Rap guanine nucleotide exchange factor 3 (Homo sapiens) (UniProt O95398). Briefly: Confirmatory qHTS for antagonist of cAMP-regulated guanine nucleotide exchange factor 3 (EPAC1) (AID 1645880). Also: nearly all actives have a fitted effect of over 55% in size. Also: potency is read from the fitted curve at half-maximal effect.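 As to activity, negative = inhibition: plate controls were DMSO only for no effect and full effect of the ATA control for full effect.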 The conditions noted are these: EPAC1 Rap1B-BODIPY-GDP exchange, fluorescence; activity, negative = inhibition: at 115 µM (top of the series). An outline of the steps:
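Nucleotide exchange uses 100 nM EPAC1, 250 nM RAP1B-BODIPY-GDP and 50 uM GDP, with compounds in a concentration-titration series. After 5 min at room temperature, fluorescence (480 nm ex/540 nm em) is read every 5 min for 30 min. Data are normalized to control ATA and DMSO.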
For orientation: Quantitative high-throughput screening tests each substance at several concentrations.

Test [2] shares this target. Briefly: Confirmatory qHTS for agonist of cAMP-regulated guanine nucleotide exchange factor 3 (EPAC1) (AID 1645881). Also: nearly all actives have a fitted effect of over 75% in size. Also: potency is read from the fitted curve at half-maximal effect.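 As to activation: EPAC1 catalysed release of BODIPY-GDP from Rap1B seen as fluorescence loss; 100% = effect of cAMP agonist control.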
The target of test [3] is Rap guanine nucleotide exchange factor 4 (Homo sapiens) (UniProt Q8WZA2). Description: Confirmatory qHTS for agonist of cAMP-regulated guanine nucleotide exchange factor 4 (EPAC2) (AID 1645884).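 Also: nucleotide exchange releases bodipy-GDP from Rap1 and this lowers its fluorescence; nearly all actives have a fitted effect of over 65% in size.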 Also: potency is read from the fitted curve at half-maximal effect. As to activation: % is scaled to controls: 0 for no effect and ±100 for the full control effect.
Test [4] addresses Rap guanine nucleotide exchange factor 3 (Homo sapiens) (UniProt O95398). Briefly: Counterscreen qHTS for antagonist of cAMP-regulated guanine nucleotide exchange factor 3 (EPAC1) (AID 1645888).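 Also: fluorescence loss as bound BODIPY-GDP is released from Rap1B; % of control where 0% means no effect.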 An outline of the steps:
(§1)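 Measured: fluorescence of BODIPY-GDP bound to Rap1B, which falls as exchange proceeds. Conditions include 50 uM competing GDP, 5 and 30 min reads, and a later cAMP challenge for antagonist detection.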
For orientation: The purpose of a counterscreen is to sort out artefacts and off-target activity.

Test [5] has the same target. Description: Counterscreen qHTS for agonist of cAMP-regulated guanine nucleotide exchange factor 3 (EPAC1) (AID 1645889). Also: nearly all actives have a fitted effect of over 40% in size. Also: potency is read from the fitted curve at half-maximal effect. As to activation: % of control where 0% means no effect. An outline of the steps: as §1

Sequence of Rap guanine nucleotide exchange factor 4 (Homo sapiens) (Q8WZA2 whole entry, looked up): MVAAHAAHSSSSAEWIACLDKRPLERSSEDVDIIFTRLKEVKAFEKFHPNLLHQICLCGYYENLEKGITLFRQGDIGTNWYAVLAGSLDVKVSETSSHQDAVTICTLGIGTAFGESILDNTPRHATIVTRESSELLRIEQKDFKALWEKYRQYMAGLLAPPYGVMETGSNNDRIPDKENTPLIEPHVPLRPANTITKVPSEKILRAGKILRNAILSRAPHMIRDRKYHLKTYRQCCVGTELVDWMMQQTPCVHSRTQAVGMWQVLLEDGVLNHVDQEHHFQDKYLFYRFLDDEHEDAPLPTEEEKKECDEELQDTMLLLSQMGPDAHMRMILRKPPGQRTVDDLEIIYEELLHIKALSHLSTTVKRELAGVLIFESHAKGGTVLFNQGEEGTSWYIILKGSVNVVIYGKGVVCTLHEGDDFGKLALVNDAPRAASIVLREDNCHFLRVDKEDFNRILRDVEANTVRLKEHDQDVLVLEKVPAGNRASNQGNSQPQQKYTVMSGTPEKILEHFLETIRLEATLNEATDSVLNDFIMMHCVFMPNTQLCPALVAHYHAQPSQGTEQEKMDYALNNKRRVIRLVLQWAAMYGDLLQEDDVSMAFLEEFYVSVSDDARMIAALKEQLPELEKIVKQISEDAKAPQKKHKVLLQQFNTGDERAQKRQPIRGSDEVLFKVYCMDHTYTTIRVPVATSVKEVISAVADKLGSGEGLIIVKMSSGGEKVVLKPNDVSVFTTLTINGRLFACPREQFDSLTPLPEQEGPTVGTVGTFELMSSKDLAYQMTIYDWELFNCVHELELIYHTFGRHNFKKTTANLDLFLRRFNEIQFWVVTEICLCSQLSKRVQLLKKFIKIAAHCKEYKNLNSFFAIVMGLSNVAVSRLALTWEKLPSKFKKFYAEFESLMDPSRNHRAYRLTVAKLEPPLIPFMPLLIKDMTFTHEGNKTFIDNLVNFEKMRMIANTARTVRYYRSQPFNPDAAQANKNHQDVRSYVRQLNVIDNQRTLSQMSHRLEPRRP
Sequence of Rap guanine nucleotide exchange factor 3 (Homo sapiens) (O95398 whole entry, looked up): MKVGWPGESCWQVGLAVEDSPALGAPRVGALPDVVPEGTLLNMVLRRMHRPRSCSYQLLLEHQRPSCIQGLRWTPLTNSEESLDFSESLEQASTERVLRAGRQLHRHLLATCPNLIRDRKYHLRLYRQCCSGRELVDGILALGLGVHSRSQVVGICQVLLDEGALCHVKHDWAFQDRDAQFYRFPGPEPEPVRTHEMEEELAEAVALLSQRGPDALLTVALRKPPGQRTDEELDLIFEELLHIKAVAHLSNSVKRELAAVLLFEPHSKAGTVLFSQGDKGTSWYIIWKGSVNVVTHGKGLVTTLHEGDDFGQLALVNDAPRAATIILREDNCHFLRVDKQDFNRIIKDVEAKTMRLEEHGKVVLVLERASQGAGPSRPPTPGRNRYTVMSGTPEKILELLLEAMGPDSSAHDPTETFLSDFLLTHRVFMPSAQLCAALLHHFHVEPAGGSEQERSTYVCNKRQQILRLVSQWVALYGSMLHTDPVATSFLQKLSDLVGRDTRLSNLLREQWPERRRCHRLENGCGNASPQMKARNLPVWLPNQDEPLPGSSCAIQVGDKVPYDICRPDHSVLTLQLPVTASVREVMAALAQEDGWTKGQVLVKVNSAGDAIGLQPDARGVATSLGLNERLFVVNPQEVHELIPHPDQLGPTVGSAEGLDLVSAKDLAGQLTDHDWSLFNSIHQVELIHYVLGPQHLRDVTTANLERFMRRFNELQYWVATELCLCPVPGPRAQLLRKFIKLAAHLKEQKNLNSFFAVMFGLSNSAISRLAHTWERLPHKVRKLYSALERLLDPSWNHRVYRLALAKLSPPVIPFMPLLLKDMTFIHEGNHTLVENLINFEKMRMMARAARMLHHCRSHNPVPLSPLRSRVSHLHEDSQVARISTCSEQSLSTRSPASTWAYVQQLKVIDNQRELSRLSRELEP

As for `Nc1nc(C(c2ccccc2)c2ccccc2)cs1`, the Potency entry in test [1], in test [2], in test [3], in test [4] and in test [5] was “inactive” throughout.

For the compound `CC1CCN(c2oc(-c3ccccc3F)nc2C#N)CC1`, the Potency result in test [1], in test [2], in test [3], in test [4] and in test [5] was “inactive” in each case.

Regarding `Nc1nnc(CC(=O)N/N=C/c2cc([N+](=O)[O-])cc(Br)c2O)s1`, in test [1], the Potency is 10.7 µM (active). The Potency entry in test [2], in test [3], in test [4] and in test [5] was “inactive” throughout.

In the case of `OC[C@@H]1[C@@H](c2ccc(F)cc2)C(c2cccc(Cl)c2)=NN1c1ccccc1`, the Potency result in test [1], in test [2], in test [3] and in test [4] was “inactive” each time. Moreover, in test [5], the Potency was 12.6 µM (active).

`COC(=O)C1=CN(Cc2cccs2)C=C(C(=O)OC)C1c1cccc(Cl)c1`: the Potency result in test [1] and in test [2] was “inactive” each time. The activation in test [3] was 2.31% [at 17.1 µM, percent relative to cAMP agonist control]; in test [5], 24.6% [at 30.8 µM]. The activity change, negative = inhibition in test [4] was -4.15% [at 30.8 µM].

`CCOc1ccccc1OCC(=O)Nc1cc(S(=O)(=O)N2CCCCC2)ccc1N1CCN(CC)CC1`: the Potency entry in test [1], in test [2], in test [3], in test [4] and in test [5] was “inactive” throughout.

For `Cc1ccc(C)c(N2CCN(C(=O)CCCn3c(=O)c4cccn4c4cccnc43)CC2)c1`, the Potency result in test [1] and in test [2] was “inactive” each time. The activation in test [3] was 6.05% [at 17.1 µM, percent relative to cAMP agonist control]. Besides, the activity change, negative = inhibition in test [4] was -21.9% [at 30.8 µM]. Also, the Potency in test [5] was 0.0089 µM (active).

For the compound `COc1ccccc1CN(C(=O)CNC(=O)c1ccco1)C(C(=O)NCC1CCCO1)c1ccc(OC)c(OC)c1` (stereo not given), the Potency entry in test [1], in test [2], in test [3], in test [4] and in test [5] was “inactive” each time.

For `O=C(c1ccc(CN2CCc3ccccc3C2)cc1)N1CCCCC1`, the Potency entry in test [1], in test [2], in test [3], in test [4] and in test [5] was “inactive” throughout.

Regarding `CC(=O)NC(c1ccccc1)c1nc(-c2cccs2)cs1` (stereo not given), the Potency entry in test [1], in test [2], in test [3], in test [4] and in test [5] was “inactive” in each case.

With `Cc1ccc(N2CC(c3nc4ccccc4[nH]3)CC2=O)c(C)c1` (stereo not given), the Potency entry in test [1], in test [2], in test [3], in test [4] and in test [5] was “inactive” each time.

As for `COc1ccccc1C(=O)C1CCCN(C(=O)c2ccc3c(c2)OCCO3)C1` (stereo not given), the Potency entry in test [1], in test [2], in test [3], in test [4] and in test [5] was “inactive” in each case.

As to `CCCN(C(=O)COC(=O)COc1c(C)cccc1C)c1c(N)n(Cc2ccccc2)c(=O)[nH]c1=O`, the Potency entry in test [1], in test [2], in test [3], in test [4] and in test [5] was “inactive” in each case.

With `CC(=O)c1c(-c2ccccc2)c2cc(Cl)ccc2n(C)c1=O`, the Potency result in test [1] and in test [2] was “inactive” throughout. The activation was -9.72% [at 17.1 µM, percent relative to cAMP agonist control] in test [3] and 9.36% [at 30.8 µM] in test [5]. Besides, the activity change, negative = inhibition in test [4] was -1.67% [at 30.8 µM].

On to `CN1/C(=C\C=C(/C#N)C(=O)Nc2ccc(Cl)cc2)C(C)(C)c2ccccc21`, for which the Potency entry in test [1], in test [4] and in test [5] was “inactive” throughout. In addition, the Potency in test [2] and in test [3] was 100 µM (active) in each case.

`CC(C(=O)Nc1ccc(O)c(C(=O)O)c1)N1C(=O)/C(=C/c2cccs2)SC1=S` (stereo not given): the Potency in test [1] is 37.9 µM (active). Besides, the Potency result in test [2], in test [3], in test [4] and in test [5] was “inactive” each time.

In the case of `Cc1ccc([C@H]2C(C(=O)O)=CC[C@@H](c3ccc(C(C)C)cc3)N2S(=O)(=O)c2ccc(C)cc2)cc1`, the Potency in test [1] is 75.7 µM (active). Also, the Potency result in test [2], in test [3], in test [4] and in test [5] was “inactive” in each case.

With `Cc1cc(C(=O)c2ccc3ccccc3c2)c(C)o1`, the Potency result in test [1], in test [2], in test [3], in test [4] and in test [5] was “inactive” in each case.

Regarding `COCCN(CCOC)Cc1cc(=O)oc2cc(C)c(Cl)cc12`, the Potency result in test [1], in test [2], in test [3], in test [4] and in test [5] was “inactive” throughout.

In the case of `CCN(CC(=O)Nc1ccccc1C(=O)NC1CC1)Cc1cccs1`, the Potency entry in test [1], in test [2], in test [3], in test [4] and in test [5] was “inactive” throughout.

On to `O=C(Cc1ccccc1)Nn1c(O)c(/C=C2\C=Nc3ccccc32)sc1=S`, for which the Potency result in test [1] and in test [4] was “inactive” in each case. Further, the Potency in test [2] is 112 µM (active); in test [3], 100 µM (active); in test [5], 39.8 µM (active).

With `CN(C)c1ccccc1-c1cc(NC=O)c2ncc(-c3cccc(C(F)(F)F)c3)n2c1`, the Potency in test [1] is 47.8 µM (active). In addition, the Potency result in test [2], in test [3], in test [4] and in test [5] was “inactive” throughout.

Turning to `CC(Oc1ccc(Cl)cc1Cl)c1ccn[nH]1` (stereo not given), the Potency entry in test [1], in test [2], in test [3], in test [4] and in test [5] was “inactive” each time.

For `CSCCC(NS(=O)(=O)c1ccc2c(c1)oc(=O)n2C)C(=O)NC1CCCCC1` (stereo not given), the Potency result in test [1], in test [2], in test [3], in test [4] and in test [5] was “inactive” each time.

In the case of `O=C1c2ccccc2C(Nc2cccnc2)N1Cc1ccccc1Cl` (stereo not given), the Potency result in test [1], in test [2], in test [3], in test [4] and in test [5] was “inactive” each time.
